Only some compounds are listed: those with a hit (about 2.7% of all), similar ones and a draw of the others.
PAFAH1B2 inh – PAFAH1B2 (human) inhibition; P68402; recombinant PAFAH1B2, FP-rhodamine activity probe, fluorescence polarization; inhibition, % at 3.39 µM; actives 1.2% (n = 340,000); AID 492953;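 active = inhibition above the mean of all tested compounds plus 3 SD, cut at about 24% in these data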;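 note: 0% = enzyme with DMSO and 100% = wells lacking PAFAH1B2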
TCR CD3 inh – inhibitors of human TCR-CD3 interaction | TAMRA-labeled TCR probe fluorescence, biochemical | inhibition, % at 9.4 µM | actives 0.37% (n = 360,000) | AID 651800; in the data active = inhibition above about 19%;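 note: recombinant mutant TCR 2C K166C tagged with TAMRA read by polarization; 0% = receptor in buffer alone and 100% = receptor with positive control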
PAFAH1B3 inh – blocks human PAF acetylhydrolase 1B catalytic subunit 3; Q15102; AID 492972; recombinant PAFAH1B3, FP-rhodamine probe, fluorescence polarization; actives 0.28% (n = 340,000); inhibition, % at 3.39 µM;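 active = inhibition above the screen-wide average of all tested compounds plus 3 SD, cut at about 25% in these data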;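 note: 0% = enzyme with DMSO only and 100% = wells lacking PAFAH1B3 protein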
pPAFAH inh – pPAFAH (human) enzyme inhibition; actives 1.5% (n = 330,000); Q13093; inhibition, % at 3.39 µM; recombinant pPAFAH, FP-rhodamine probe fluorescence polarization;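 active = inhibition above the mean inhibition across the screen plus 3 SD, cut at about 25% in these data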;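 note: inhibitors block binding of the rhodamine activity-based probe so polarization drops; 0% = enzyme with DMSO and 100% = wells lacking pPAFAH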
Target sequence (Q13093 whole entry, looked up): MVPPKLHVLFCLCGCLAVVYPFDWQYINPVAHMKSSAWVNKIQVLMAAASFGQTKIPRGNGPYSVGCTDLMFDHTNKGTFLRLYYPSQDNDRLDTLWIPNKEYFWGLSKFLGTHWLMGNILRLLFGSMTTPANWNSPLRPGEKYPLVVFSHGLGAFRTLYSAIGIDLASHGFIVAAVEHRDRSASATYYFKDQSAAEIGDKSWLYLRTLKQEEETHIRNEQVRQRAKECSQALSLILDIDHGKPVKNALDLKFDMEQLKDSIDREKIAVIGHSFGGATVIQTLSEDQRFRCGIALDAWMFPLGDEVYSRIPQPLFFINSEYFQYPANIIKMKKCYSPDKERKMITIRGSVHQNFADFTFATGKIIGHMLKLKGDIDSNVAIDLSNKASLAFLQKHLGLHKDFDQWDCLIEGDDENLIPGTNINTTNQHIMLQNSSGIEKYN
PAFAH2 inh – inhibitors of human PAFAH2; Q99487; recombinant PAFAH2, FP-rhodamine activity probe, fluorescence polarization; inhibition, % at 3.39 µM; actives 0.99% (n = 340,000); AID 492956;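 active = inhibition above the mean over all tested compounds plus 3 SD, cut at about 30% in these data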;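 note: inhibitors block probe labeling of enzyme so polarization drops; 0% = enzyme with DMSO and 100% = wells lacking PAFAH2 protein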
PAFAH2 FP conf – PAFAH2 (human) inhibition, confirmed; AID 493030; inhibition, % at 3.39 µM; recombinant PAFAH2, FP-rhodamine activity probe, fluorescence polarization; shares compounds with PAFAH2 inh; actives 65% (n = 2,300);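 active = mean inhibition over three repeats above a set limit taken from the earlier primary screen, cut at about 30% in these data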;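 note: inhibitor blocks binding of rhodamine activity probe so polarization falls; 0% = enzyme with DMSO and 100% = wells lacking PAFAH2 protein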
An asterisk follows results filed as active; · = no result shown.

SMILES	PAFAH1B2 inh	TCR CD3 inh	PAFAH1B3 inh	pPAFAH inh	PAFAH2 inh	PAFAH2 FP conf
Brc1ccccc1OCCCCn1cnc2ccccc21	4	-2	2	2	35*	4
CCOC(=O)/C=C/[C@H]1CC(c2ccccc2)(c2ccccc2)CO1	11	-3	12	0	-2	·
Cc1ccc(C(=O)ONc2ccc(N=NC(=O)c3ccccc3O)cc2)cc1	6	7	10	-6	45*	22
Cc1ccc(OC(C)C(=O)Nc2ncc(Cl)cc2Cl)c([N+](=O)[O-])n1 (stereo unspecified)	4	3	10	2	0	·
CCOc1ccc(CCN2C(=S)N([C@@H](Cc3ccc(O)cc3)CN3CCC[C@@H]3CN3C(=S)NC[C@@H]3Cc3ccccc3)C[C@@H]2Cc2ccc(O)cc2)cc1	·	-2	·	·	·	·
CCCCc1ccc(-c2csc(/C(C#N)=C\c3ccc(C)o3)n2)cc1	-3	0	-9	10	-8	·
Cc1c(Cl)cnc(NC(=O)COC(=O)c2ccncc2)c1Cl	8	8	2	15	7	·
COc1cc(OC)c(NS(=O)(=O)c2cc(C(=O)OCC(=O)NCC3CCCO3)ccc2OC)cc1Cl (stereo unspecified)	9	5	14	-3	71*	52*
O=C(COC(=O)/C=C/c1ccco1)Nc1cccc([N+](=O)[O-])c1	4	7	10	7	84*	85*
COc1cc(NC(=O)Nc2cccc(Cl)c2)c(C(=O)O)cc1OC	11	-4	3	10	32*	22
CCOc1ncccc1C(=O)OCC(=O)Nc1cccc(S(N)(=O)=O)c1	-3	5	3	6	33*	15
Cc1ccc(NC(=O)COC(=O)c2cccnc2Cl)cc1S(=O)(=O)N1CCOCC1	1	2	-6	4	44*	38*
Cc1ccc(NC(=O)COC(=O)/C=C/c2ccco2)cc1S(=O)(=O)N(C)C	0	6	2	11	70*	77*
Cc1occc1C(=O)OCC(=O)Nc1ccc(F)cc1	1	-11	5	7	73*	62*
CCOC(=O)c1c(C)[nH]c(O)c1C=Nc1ccccc1	6	6	0	0	8	·
Cn1cc(CC(=O)Nc2ccc(Oc3cccnc3)cc2)c2ccccc21	·	2	·	·	·	·
O=[N+]([O-])c1ccc(C=Nc2cccc3ccccc23)s1	9	·	15	7	66*	8
CCCNC(=O)C1CC(=O)N(c2ccc(OCc3ccc(F)cc3)cc2)C1 (stereo unspecified)	0	1	-6	4	3	·
O=C1/C(=C/c2ccco2)CCc2ccccc21	-1	-1	6	11	4	·
Cc1ccc(S(=O)(=O)N(C)C)cc1NC(=O)COC(=O)CC1CCCC1	3	-4	4	11	32*	27
O=C(NC1CCCN(C2Cc3ccccc3C2)C1)c1ccc(F)cc1Cl (stereo unspecified)	2	11	1	2	42*	16
Cc1ccc(S(=O)(=O)/N=C2\C=C(NS(=O)(=O)c3ccccc3)C(=O)c3ccccc32)cc1	3	-1	3	·	30*	14
O/N=C/c1cc(Br)ccc1OCc1ccccc1F	-4	1	5	19	-5	·
O=C1/C(=C/c2ccc(F)cc2)SC(=S)N1Nc1ncc(C(F)(F)F)cc1Cl	-4	6	-6	9	2	·
COc1ccccc1/C=C/C(=O)OCC(=O)Nc1c(F)cccc1F	-2	1	3	12	53*	63*
SMILES	PAFAH1B2 inh	TCR CD3 inh	PAFAH1B3 inh	pPAFAH inh	PAFAH2 inh	PAFAH2 FP conf
O=c1cc(-c2ccccc2)nc2nc(-c3ccco3)[nH]n12	11	-3	7	6	42*	7
CCCc1ncc(CN2CCC(C(=O)Nc3cccc(-c4cscn4)c3)CC2)cn1	-6	2	-5	3	1	·
Cc1n[nH]c(C)c1N1C(=O)c2cccc3cc(Br)cc(c23)C1=O	2	3	8	1	1	·
CCCOc1ccc2c3c(c(=O)oc2c1OCCC)CCCC3	0	-1	-7	5	35*	19
CC(C)(C)c1ccc(C(=O)OCC(=O)NC2CC2)cc1	15	4	1	·	73*	66*
O=C(Nc1cccc(C(F)(F)F)c1)c1cc[n+]([O-])cc1	4	-5	11	-2	1	·
COC(=O)c1cc2c(c3c4cc(C)ccc4n(S(=O)(=O)c4cccc(C)c4)c13)C(=O)N(Cc1ccccc1OC)C2	·	-3	·	·	·	·
CCN(CC)S(=O)(=O)c1cccc(NC(=O)COC(=O)c2cccs2)c1	4	-3	6	10	61*	46*
O=C(COC(=O)c1ccco1)Nc1cc(S(=O)(=O)N2CCCCC2)ccc1Cl	3	8	5	1	55*	46*
O=C(COC(=O)c1ccccc1Br)Nc1ccc(F)cc1	5	-9	5	12	76*	70*
O=C(NCC1CCCO1)NC12CC3CC(CC(C3)C1)C2 (stereo unspecified)	2	3	0	6	33*	27
CCOC(=O)C1=C(C(=O)OCC)c2ccc(OC)c(OC)c2C1	3	-1	6	·	5	·
CSc1ccc(/C=C/C(=O)OCC(=O)NCC2CCCO2)cc1 (stereo unspecified)	3	6	9	5	39*	22
COc1ccccc1/C=C/C1=NC(=C\C=C/c2ccccc2)/C(=O)O1	-10	-2	-5	12	-7	·
COc1ccc(/C=C/C(=O)OCC(=O)NCc2ccco2)cc1OC	-1	6	7	5	49*	38*
Nc1ccc(C(=O)OCC(=O)Nc2cc([N+](=O)[O-])ccc2F)cc1	0	-5	-6	12	83*	82*
Nc1[nH]c(C(=O)c2ccccc2)c(-c2ccc(Cl)c(Cl)c2)c1C(=O)NCCc1c[nH]c2ccccc12	·	2	·	·	·	·
CCCC1OC23CCCCC2C(C#N)(C(=N)O3)C1(C#N)C#N (stereo unspecified)	15	8	21	13	30*	0
Cc1cc2ncn(S(=O)(=O)N3CCOCC3)c2cc1C	6	7	-2	-7	2	·
Cc1c(Cl)cccc1N=C1SCCN1C(=O)CN1C(=O)NC2(CCCC2)C1=O	7	-1	5	13	30*	18
COc1ccc(N2C(=NC(=O)C3CC3)SC3CS(=O)(=O)CC32)cc1Cl (stereo unspecified)	10	5	12	1	7	·
CCc1ccc(OCC(=O)NC(=S)Nc2ccc(C)cc2C)c(Br)c1	-3	6	8	0	30*	-3
Cc1ccc(S(=O)(=O)N2CCCCC2)cc1NC(=O)COC(=O)C1=COCCO1	5	4	4	6	50*	40*

High-throughput results as filed in PubChem.
